From PubChem BioAssay come the findings set out here.

SMILES strings stand for the structures. Calls of active or inactive are those of the source.

Assay [1] is described as follows: E. coli DRC41 culture turbidity changes, primary screen, E. coli filamentation inducer project, strain DRC41, OD650, 48 h (AID 1152).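 Also: E. coli MC1000 strain DRC41 lacking acrAB efflux pump and sulA.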 The conditions noted are these: E. coli DRC41 (acrAB sulA), higher = more signal, called active from +8 up or from −8 down.
Assay [2] in a line: small-molecule binders of probe aLefty1, primary screen, biochemical, small-molecule microarray, 635/667 nm fluorescence (AID 1153).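 Also: score merges spot fluorescence with signal-to-noise ratio from the scanned slide images.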 The conditions noted are these: higher = more signal.
Assay [3] in a line: PSAC antagonists in infected red cells, primary screen, cell-based, P. falciparum Indochina, OD700, 1 h (AID 1154). The conditions noted are these: P. falciparum Indochina infected RBC osmotic lysis, higher = more signal, called active from +8 up or from −8 down.
The nature of assay [4]: PSAC antagonists in infected red cells, primary screen, cell-based, P. falciparum Indochina, OD700, 2 h (AID 1155).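 Also: lysis reports solute entry through the parasite surface anion channel PSAC; channel blockers reduce lysis of infected cells.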 Conditions: P. falciparum Indochina infected erythrocytes, osmotic lysis OD700; higher = more signal, called active from +8 up or from −8 down.
A short description of assay [5]: osmotic lysis modulators in infected erythrocytes, primary screen, PSAC antagonist project, cell-based, P. falciparum Indochina, OD700, 3 h (AID 1156). Conditions: higher = more signal, called active from +8 up or from −8 down.
The nature of assay [6]: PSAC antagonists in infected red cells, primary screen, cell-based, P. falciparum Indochina, OD700, 18 h (AID 1157). Conditions: P. falciparum Indochina infected erythrocytes, osmotic lysis OD700, 18 h; higher = more signal, called active from +8 up or from −8 down.
Assay [7] in a line: modulators of S6 phosphorylation in cells, primary screen, cell-based, A549, cytoblot, luminescence, serum-stimulated (AID 1158).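 Also: serum-stimulated A549 lung adenocarcinoma cells; signal is phosphorylated S6 detected by cytoblot immunostaining with HRP secondary.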 Conditions: A549 phospho-S6 cytoblot, 5 h, higher = more signal.
Assay [8] addresses NADPH oxidase 2 (Homo sapiens) (UniProt P04839). In words: NOX2-dependent H2O2 signal modulators, primary screen, NOX inhibitor project, cell-based, HEK293-NOX2, PMA-stimulated, Amplex Red fluorescence (AID 1159). Also: test concentration not given here. Conditions: 45 min, higher = more signal, called active from +8 up or from −8 down.
Assay [9] has as its target NADPH oxidase 4 (Homo sapiens) (UniProt Q9NPH5). As to the kind of experiment: NOX4-dependent H2O2 signal modulators, primary screen, NOX inhibitor project, cell-based, HEK293-NOX4, tetracycline-induced, Amplex Red fluorescence (AID 1160). The conditions noted are these: 45 min, higher = more signal, called active from +8 up or from −8 down.
Assay [10] deals with NADPH oxidase 5 (Homo sapiens) (UniProt Q96PH1). In words: NOX5-dependent H2O2 signal modulators, primary screen, NOX inhibitor project, cell-based, HEK293-NOX5, Amplex Red fluorescence (AID 1161). Conditions: HEK293-NOX5, ionomycin, 45 min, higher = more signal.
Chain of NADPH oxidase 5 (Homo sapiens) (Q96PH1 whole entry, looked up): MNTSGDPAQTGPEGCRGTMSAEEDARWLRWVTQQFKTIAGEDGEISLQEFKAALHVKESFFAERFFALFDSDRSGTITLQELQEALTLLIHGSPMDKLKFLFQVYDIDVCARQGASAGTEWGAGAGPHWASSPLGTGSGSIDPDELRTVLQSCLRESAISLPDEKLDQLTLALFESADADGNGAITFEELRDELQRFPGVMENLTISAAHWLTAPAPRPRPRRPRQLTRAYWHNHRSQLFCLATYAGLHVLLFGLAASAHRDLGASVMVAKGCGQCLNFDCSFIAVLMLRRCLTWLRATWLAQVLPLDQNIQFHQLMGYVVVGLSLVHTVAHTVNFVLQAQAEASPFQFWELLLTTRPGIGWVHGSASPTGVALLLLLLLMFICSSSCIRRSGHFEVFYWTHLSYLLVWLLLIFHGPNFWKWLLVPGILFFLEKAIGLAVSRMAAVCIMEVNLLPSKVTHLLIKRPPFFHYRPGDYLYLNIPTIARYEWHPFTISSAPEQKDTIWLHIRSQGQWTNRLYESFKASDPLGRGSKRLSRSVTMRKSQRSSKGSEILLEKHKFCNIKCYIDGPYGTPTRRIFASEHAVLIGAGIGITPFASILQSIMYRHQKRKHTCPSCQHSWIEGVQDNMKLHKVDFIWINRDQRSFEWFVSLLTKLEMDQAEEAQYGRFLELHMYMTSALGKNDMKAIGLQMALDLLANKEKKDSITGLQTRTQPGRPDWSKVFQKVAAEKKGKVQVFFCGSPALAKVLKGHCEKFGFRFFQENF

Chain of NADPH oxidase 4 (Homo sapiens) (Q9NPH5 whole entry, looked up): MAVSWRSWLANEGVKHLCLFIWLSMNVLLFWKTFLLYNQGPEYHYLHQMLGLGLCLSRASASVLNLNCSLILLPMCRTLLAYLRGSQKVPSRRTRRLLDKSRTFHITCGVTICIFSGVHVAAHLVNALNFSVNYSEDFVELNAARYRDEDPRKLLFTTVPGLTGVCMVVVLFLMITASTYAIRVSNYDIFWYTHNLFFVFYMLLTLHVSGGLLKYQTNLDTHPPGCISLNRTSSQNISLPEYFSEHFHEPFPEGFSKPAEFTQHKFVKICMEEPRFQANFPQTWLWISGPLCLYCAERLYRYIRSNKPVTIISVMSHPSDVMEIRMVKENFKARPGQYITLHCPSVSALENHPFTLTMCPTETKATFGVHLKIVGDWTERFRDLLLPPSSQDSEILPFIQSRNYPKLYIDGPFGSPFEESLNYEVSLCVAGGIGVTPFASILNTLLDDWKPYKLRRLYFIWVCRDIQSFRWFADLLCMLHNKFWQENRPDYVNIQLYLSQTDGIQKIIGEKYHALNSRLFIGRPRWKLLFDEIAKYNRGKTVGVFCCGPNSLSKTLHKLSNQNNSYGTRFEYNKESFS
Chain of NADPH oxidase 2 (Homo sapiens) (P04839 whole entry, looked up): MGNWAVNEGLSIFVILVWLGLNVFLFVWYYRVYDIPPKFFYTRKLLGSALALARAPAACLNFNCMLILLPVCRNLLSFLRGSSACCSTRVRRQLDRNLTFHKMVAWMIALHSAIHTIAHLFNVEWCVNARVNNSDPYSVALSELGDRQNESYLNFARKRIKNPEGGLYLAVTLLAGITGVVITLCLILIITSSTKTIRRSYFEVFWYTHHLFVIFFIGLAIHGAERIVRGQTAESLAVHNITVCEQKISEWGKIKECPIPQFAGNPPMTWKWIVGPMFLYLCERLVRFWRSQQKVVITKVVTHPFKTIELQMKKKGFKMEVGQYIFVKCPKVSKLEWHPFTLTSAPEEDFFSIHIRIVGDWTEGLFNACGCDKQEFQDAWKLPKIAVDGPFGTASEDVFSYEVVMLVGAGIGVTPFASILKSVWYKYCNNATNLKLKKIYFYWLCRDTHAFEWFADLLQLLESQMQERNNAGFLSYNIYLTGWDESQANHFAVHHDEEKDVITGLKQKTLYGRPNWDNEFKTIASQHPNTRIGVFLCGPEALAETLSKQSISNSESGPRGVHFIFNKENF

With `CCCCC(=C=CC[C@H](O)c1cccc(OCCO)c1)C[C@H](O)COCc1ccccc1`, the z-score in assay [1] is 0.483 (inactive); in [3] it was 15.3 (active); in [4], 2.48 (inactive); in assay [5], 0.658 (inactive); in [6], 1.02 (inactive); in [7], 0.949. The figures for the z-score in assay [8], in assay [9] and in [10] were -2.67 (inactive), -1.29 (inactive) and -2.41, respectively. Also, in assay [2], the composite z-score is -0.0984.
Turning to `CCOC(=O)C1=CC[C@@H](c2ccccc2)N(S(=O)(=O)c2ccc(C)cc2)[C@H]1C=C(C)C`, the z-score in [1] is -0.179 (inactive); in assay [3] it was 2.27 (inactive); in assay [4], 1.42 (inactive); in assay [5] it was -0.627 (inactive); in assay [6], 0.756 (inactive); in [7] it was -0.459. The values for the z-score in [8], in [9] and in assay [10] were -0.0156 (inactive), 1.39 (inactive) and 1.43, respectively. Besides, in [2], the composite z-score was 0.129.
On to `CC[C@@H]1[C@@H]2C3C(=O)N(CC)C(=O)C3CC(=O)[C@@H]2[C@H](c2ccc(C)cc2)N1S(=O)(=O)c1ccc(C)cc1` (stereo not given in full), for which the z-score was 1.29 (inactive) in [1]; 1.39 (inactive) in assay [3]; 0.0985 (inactive) in assay [4]; -0.511 (inactive) in [5]; -1.35 (inactive) in [6]; 1.04 in assay [7]. In addition, the z-score in [8] was 1.04 (inactive); in [9], 0.451 (inactive); in [10], 2.06. In assay [2], this compound gave a composite z-score of -0.149.
On to `COC(=O)[C@@]1(Cc2ccc(F)cc2)[C@H]2c3cc(C(=O)N4CCCC4)n(Cc4ccccc4)c3C[C@H]2CN1C(=O)c1ccccc1`, for which the z-score in [1] was -1.25 (inactive); in [3] it was 4.64 (inactive); in assay [4], 0.899 (inactive); in assay [5], 2.65 (inactive); in [6], 1.26 (inactive); in assay [7] it was 0.178. In addition, the z-score in [8] is -0.165 (inactive); in [9] it was 0.648 (inactive); in assay [10], -1.48. Moreover, the composite z-score in [2] was determined as 0.216.
For `O=C1O[C@H](c2ccccc2)[C@H](c2ccccc2)N2[C@H]1[C@@H](C(=O)N1CCN(c3ncccn3)CC1)[C@]1(C(=O)Nc3ccc(C#CCCO)cc31)[C@H]2c1ccc(OCCO)cc1`, the z-score in [1] was -0.0115 (inactive); in assay [3], 4.32 (inactive); in assay [4], 1.18 (inactive); in [5], 0.588 (inactive); in assay [6] it was 0.585 (inactive); in [7], 0.034. Also, the z-score in assay [8] is 1.11 (inactive); in assay [9] it was 0.57 (inactive); in assay [10] it was 0.951. In assay [2], this compound gave a composite z-score of 0.473.
Take `CC(C)C(CO)N1C(=O)[C@@H]2[C@H]3C(=O)OCC=C[C@H]3OC23C=CCN(Cn2nnc4ccccc42)C(=O)[C@@H]13` (stereo not given in full): the z-score in assay [1] is 0.197 (inactive); in assay [3] it was 0.766 (inactive); in assay [4] it was 0.123 (inactive); in assay [5], 0.393 (inactive); in [6] it was 0.0882 (inactive); in [7], 0.234. The z-score in assay [8] was 0.699 (inactive); in assay [9], 0.247 (inactive); in [10] it was 0.94. This compound also had a composite z-score in [2] of -0.228.
Take `CC(C)CNC(=O)[C@@]1(c2ccc([N+](=O)[O-])cc2)CC(=O)N(C(C)C)[C@@H]1c1ccc(CO)cc1`: the z-score in [1] is 1.27 (inactive); in assay [3] it was 0.224 (inactive); in assay [4], -0.227 (inactive); in assay [5], -1.64 (inactive); in assay [6], -0.533 (inactive); in assay [7], 0.557. Moreover, the z-score was -0.145 (inactive) in assay [8], -0.423 (inactive) in assay [9] and -1.44 in assay [10]. This compound had a composite z-score in [2] of -0.0547.
For `COC(=O)[C@]1(Cc2ccccc2CN=[N+]=[N-])N=C(c2ccc(OCCCO)cc2)O[C@@H]1c1ccccc1CN=[N+]=[N-]`, the z-score in assay [1] is 1.23 (inactive); in [3], 30.8 (active); in assay [4] it was 24.1 (active); in [5] it was 1.88 (inactive); in assay [6] it was 5.85 (inactive); in [7] it was 0.196. The z-score in [8] is -2.35 (inactive); in assay [9] it was -0.0356 (inactive); in assay [10], -1.79. In assay [2], this compound gave a composite z-score of 0.0962.
Consider `COC(=O)c1c(CC[C@@H](CO)NC(=O)N[C@@H](C)Cn2cc(C3(O)CCCC3)nn2)oc(C(C)=O)c1C(=O)OC`, for which the z-score is -0.274 (inactive) in assay [1]; 1.88 (inactive) in [3]; -0.8 (inactive) in assay [4]; 0.816 (inactive) in assay [5]; -1.45 (inactive) in assay [6]; 2.2 in [7]. Also, the z-score in assay [8] was -2.54 (inactive); in [9], -1.84 (inactive); in [10], -2.35. Also, the composite z-score in assay [2] is 0.0561.
Regarding `COCCCNC(=O)[C@]1(Cc2ccccc2CN=[N+]=[N-])N=C(c2ccc(OCCCO)cc2)O[C@@H]1c1ccccc1CN=[N+]=[N-]`, the z-score was -0.279 (inactive) in [1]; 28.8 (active) in assay [3]; 21.5 (active) in [4]; 1.72 (inactive) in assay [5]; 2.09 (inactive) in assay [6]; 0.953 in assay [7]. Moreover, the z-score was -0.983 (inactive) in assay [8], -0.00869 (inactive) in assay [9] and -0.84 in assay [10]. The composite z-score in assay [2] was 0.861.
Consider `C=CCN1C(=O)[C@@]2(O[C@@H](CCn3cc([C@H](O)c4ccccc4)nn3)[C@H]([Si](C)(C)c3ccc(OC)cc3)[C@H]2C)c2cc(NC(=O)c3ccc(OC)cc3)ccc21`, for which the z-score in [1] was 0.55 (inactive); in [3], 6.81 (inactive); in assay [4], 1.77 (inactive); in [5] it was 1.39 (inactive); in assay [6], 1.38 (inactive); in assay [7], 0.689. The z-score in [8] is 0.106 (inactive); in assay [9], 0.863 (inactive); in assay [10], 0.583. The compound further came in with a composite z-score in assay [2] of -0.0016.
As for `COc1ccc(C(=O)Nc2ccc3c(c2)[C@]2(O[C@@H](CCO)[C@H]([Si](C)(C)c4ccc(OC)cc4)[C@H]2C)C(=O)N3Cc2ccccc2)cc1`, the z-score was 0.257 (inactive) in [1]; 4.99 (inactive) in assay [3]; 1.42 (inactive) in assay [4]; 2.07 (inactive) in assay [5]; -0.237 (inactive) in assay [6]; 0.776 in assay [7]. Besides, the z-score is -5.81 (inactive) in [8], -1.21 (inactive) in assay [9] and 0.304 in assay [10]. Besides, the composite z-score in assay [2] was -0.147.
Consider `O=C(O)[C@@]1(Cc2ccccc2)COC(c2ccc(OCCCO)cc2)=N1`, for which the z-score was 0.532 (inactive) in assay [1]; 1.36 (inactive) in assay [3]; -0.166 (inactive) in assay [4]; 0.619 (inactive) in assay [5]; 0.295 (inactive) in assay [6]; -0.521 in assay [7]. Also, the results for the z-score in assay [8], in assay [9] and in assay [10] were -0.0643 (inactive), 0.432 (inactive) and 0.237, respectively. In assay [2], this compound displayed a composite z-score of -0.0573.
